# Assay results: PubChem BioAssay
# Values without a mark were called inactive. Activity calls are given as the source filed them.
# Experiment: S. cerevisiae growth modulation with rapamycin, primary screen, strain BY4716, OD600, 96 h (AID 1091); note: test concentration not given here
# Details: higher = more signal, called active from +8 up or from −8 down
row,SMILES,z-score
1,O=C1c2ccccc2[C@](Cc2ccccc2I)(C(=O)O)[C@H](c2ccc(CO)cc2)N1Cc1ccccc1C(F)(F)F,0.0262
2,C=CCN1C(=O)[C@@]2(O[C@@H](CCO)[C@H]([Si](C)(C)c3ccc(OC)cc3)[C@H]2C)c2cc(NC(C)=O)ccc21,-0.741
3,O=C1O[C@@H](c2ccccc2)[C@@H](c2ccccc2)N2[C@@H](c3ccc(O)cc3)[C@]3(C(=O)Nc4ccccc43)[C@@H](C(=O)NC[C@H](O)c3ccccc3)[C@H]12,1.49
4,C=C(CCCC)C(=O)CC[C@@H](OC(=O)c1ccccc1-c1ccccc1C(=O)O)c1ccc(CO)o1,-0.667
5,COCCOC(=O)N1C(=O)[C@@]2(c3cc(C#CCCO)ccc31)[C@H](c1ccc(O)cc1)N1[C@H](c3ccccc3)[C@H](c3ccccc3)OC(=O)[C@H]1[C@@H]2C(=O)N1CCCCCCC1,0.563
6,O=C(NCC(O)CO)[C@]1(CCS(=O)(=O)c2ccccc2)N=C(c2ccc(OCCCO)cc2)O[C@@H]1c1ccccc1 (stereo not given in full),-0.92
7,CC(C)NC(=O)[C@@H]1c2ccccc2C(=O)N(C2CCCCC2)[C@H]1c1ccc(CO)cc1,0.13
8,CCOC(=O)C=Cc1cccc(OC)c1O,-0.346
9,NC(=O)NCC#Cc1ccc2c(c1)[C@]1(C(=O)N2)[C@H](C(=O)NC[C@H](O)c2ccccc2)[C@H]2C(=O)O[C@H](c3ccccc3)[C@H](c3ccccc3)N2[C@@H]1c1ccccc1OCCO,2.44
10,CN1C(=O)C2C(C1=O)C1C=C(c3ccc(CO)cc3)C2C(C2CC2)N1Cc1cc2c(cc1Br)OCO2 (stereo not given),0.385
11,O=C1OCCC/C=C\[C@H]2OC34C=CCN(Cn5nnc6ccccc65)C(=O)[C@H]3N(CCCO)C(=O)[C@@H]4C12 (stereo not given in full),-0.264
12,CC(C)N1C(=O)c2ccccc2[C@](C)(C(=O)NC2CC2)[C@@H]1c1ccc(CO)cc1,-0.699
13,O=C1C2C=CC(C(O)CCc3ccccc3)N(Nc3ccccc3)C2C(=O)N1c1ccccc1 (stereo not given),1.43
14,O=C1O[C@H](c2ccccc2)[C@H](c2ccccc2)N2[C@H]1[C@@H](C(=O)N1CCCCCCC1)[C@]1(C(=O)Nc3ccc(C#CC4=CCCCC4)cc31)[C@H]2c1ccc(O)cc1,0.791
15,CC(C)OC(=O)C1=CCC(c2cccc(Cl)c2)O1 (stereo not given),-1.11
16,C=CCN1C(=O)[C@@]2(O[C@@H](CCO)[C@H]([Si](C)(C)c3ccc(OC)cc3)[C@H]2C)c2cc(N3C(=O)COc4ccccc43)ccc21,35.4 (active)
17,C=CCC(OC(C)=O)[C@@H]1[C@@H](N(Cc2ccc(-c3ccccc3)cc2)C(=O)c2ccc(C)cc2)c2cc(OCCCO)ccc2N1C(=O)c1ccc2ccccc2n1 (stereo not given in full),-1.15
18,COCCOC(=O)N1C(=O)[C@@]2(c3cc(C#CC4=CCCCC4)ccc31)[C@H](c1ccc(OCCO)cc1)N1[C@H](c3ccccc3)[C@H](c3ccccc3)OC(=O)[C@H]1[C@@H]2C(=O)Nc1nc2ccccc2s1,3.21

row,SMILES,z-score
1,O=[N+]([O-])c1ccc(C[n+]2ccc(CCCO)cc2)o1,-0.302
2,C=C(C)[C@@H]1CC=C(C(O)C2C=CC3C(=O)N(Cc4ccccc4)C(=O)C3N2n2cnnc2)CC1 (stereo not given in full),0.112
3,CCCNC(=O)[C@@]1(C)c2ccccc2C(=O)N(Cc2cc(F)cc(C(F)(F)F)c2)[C@H]1c1ccc(CO)cc1,-1.24
4,CO[C@H]1O[C@H](CO)[C@@H](OC(=O)Nc2cccc(F)c2)[C@H](OC(=O)Nc2ccccc2-c2ccccc2)[C@@H]1OC(=O)Nc1ccccc1-c1ccccc1,-1.23
5,CCOC(=O)N1C(c2ccc(OCCCO)cc2)=NC(C(=O)OC)N1C(=O)OCC (stereo not given),-1.32
6,COCCCNC(=O)[C@@]1(Cc2ccccc2I)c2ccccc2C(=O)N(Cc2ccccc2)[C@H]1c1ccc(CO)cc1,0.951
7,COc1ccc(C#Cc2ccc3c(c2)[C@]2(C(=O)N3)[C@H](C(=O)N3CCN(c4ncccn4)CC3)[C@H]3C(=O)O[C@H](c4ccccc4)[C@H](c4ccccc4)N3[C@@H]2c2ccc(O)cc2)cc1,1.17
8,CN(C)CCCC[C@@H]1NC(=O)[C@@H]2C[C@H](C(=O)NCc3ccc(F)cc3)[C@H](c3cccc(OCCO)c3)N2C1=O,-0.663
9,O=C1O[C@@H](c2ccccc2)[C@@H](c2ccccc2)N2[C@@H](c3ccc(O)cc3)[C@]3(C(=O)Nc4ccc(C#CCCO)cc43)[C@@H](C(=O)O)[C@H]12,-0.265
10,CC(C)NC(=O)[C@@]1(c2ccc([N+](=O)[O-])cc2)CC(=O)N(C(C)C)[C@@H]1c1ccc(CO)cc1,-0.692
11,C=CCC(OC(C)=O)[C@@H]1[C@@H](N(Cc2ccc(-c3cccc(C(F)(F)F)c3)o2)C(=O)Cc2ccc(OC)cc2)c2cc(OCCCO)ccc2N1C(=O)Cc1ccc(OC)cc1 (stereo not given in full),-0.918
12,C[n+]1ccc2ccc(O)cc2c1,2.96
13,C=C(CCCC)/C(=C/C[C@H](OC(C)=O)c1ccc(CO)o1)c1cc(C(=O)OC)ccc1OC,-0.194
14,COCCOC(=O)N1C(=O)[C@@]2(c3cc(C#Cc4ccc(OC)cc4)ccc31)[C@H](c1ccc(OCCO)cc1)N1[C@H](c3ccccc3)[C@H](c3ccccc3)OC(=O)[C@H]1[C@@H]2C(=O)N1CCc2cc(OC)c(OC)cc2C1,7.07
15,CC(C)C(O)C1C=CC2C(=O)N(C)C(=O)C2N1N1CCCCC1 (stereo not given),-0.199
16,CCN(CC)c1ccc(N2CC=CC34O[C@@H]5C=CCOC(=O)[C@@H]5[C@H]3C(=O)N(CCCCCO)[C@@H]4C2=O)cc1 (stereo not given in full),-0.522
17,Cc1cc(C)c(C(O)C2C=CC3C(=O)NC(=O)C3N2Nc2ccccn2)c(C)c1 (stereo not given),0.415
